Experimental data published in the supplement of paper PMC11732987, “Enantioselective OTUD7B fragment discovery through chemoproteomics screening and high-throughput optimisation” (Communications Chemistry, 2025).

Tests used:
Assay in all cases: log2 ratio of Biotin-Ahx-Ub-VS probe labelling (fragment/DMSO); higher = less target engagement (more negative = stronger competition), active = hit call of the paper (q ≤ 0.05, log2 ratio ≤ -1)
Conditions in all cases: compound concentration: 200 uM; treatment time: 3 h
USP34 = USP34 (UniProt Q70CQ2)
Procedure, shortened: (§1)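 Average log2 ratios of fragment over vehicle were obtained by unpaired t-test from global-median-normalised Spectronaut label-free quantities. Proteins with ≥2 unique peptides were included. HEK293T lysate (495 µg per sample) was treated in triplicate with fragment at 200 µM or vehicle for 3 h, then with Biotin-Ahx-Ub-VS at 0.5 µM final for 1 h, and labelled DUBs were NeutrAvidin-enriched and run by diaPASEF LC-MS/MS.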

USP36 = target: T1, USP36 (UniProt Q9P275)
T1 sequence (whole entry): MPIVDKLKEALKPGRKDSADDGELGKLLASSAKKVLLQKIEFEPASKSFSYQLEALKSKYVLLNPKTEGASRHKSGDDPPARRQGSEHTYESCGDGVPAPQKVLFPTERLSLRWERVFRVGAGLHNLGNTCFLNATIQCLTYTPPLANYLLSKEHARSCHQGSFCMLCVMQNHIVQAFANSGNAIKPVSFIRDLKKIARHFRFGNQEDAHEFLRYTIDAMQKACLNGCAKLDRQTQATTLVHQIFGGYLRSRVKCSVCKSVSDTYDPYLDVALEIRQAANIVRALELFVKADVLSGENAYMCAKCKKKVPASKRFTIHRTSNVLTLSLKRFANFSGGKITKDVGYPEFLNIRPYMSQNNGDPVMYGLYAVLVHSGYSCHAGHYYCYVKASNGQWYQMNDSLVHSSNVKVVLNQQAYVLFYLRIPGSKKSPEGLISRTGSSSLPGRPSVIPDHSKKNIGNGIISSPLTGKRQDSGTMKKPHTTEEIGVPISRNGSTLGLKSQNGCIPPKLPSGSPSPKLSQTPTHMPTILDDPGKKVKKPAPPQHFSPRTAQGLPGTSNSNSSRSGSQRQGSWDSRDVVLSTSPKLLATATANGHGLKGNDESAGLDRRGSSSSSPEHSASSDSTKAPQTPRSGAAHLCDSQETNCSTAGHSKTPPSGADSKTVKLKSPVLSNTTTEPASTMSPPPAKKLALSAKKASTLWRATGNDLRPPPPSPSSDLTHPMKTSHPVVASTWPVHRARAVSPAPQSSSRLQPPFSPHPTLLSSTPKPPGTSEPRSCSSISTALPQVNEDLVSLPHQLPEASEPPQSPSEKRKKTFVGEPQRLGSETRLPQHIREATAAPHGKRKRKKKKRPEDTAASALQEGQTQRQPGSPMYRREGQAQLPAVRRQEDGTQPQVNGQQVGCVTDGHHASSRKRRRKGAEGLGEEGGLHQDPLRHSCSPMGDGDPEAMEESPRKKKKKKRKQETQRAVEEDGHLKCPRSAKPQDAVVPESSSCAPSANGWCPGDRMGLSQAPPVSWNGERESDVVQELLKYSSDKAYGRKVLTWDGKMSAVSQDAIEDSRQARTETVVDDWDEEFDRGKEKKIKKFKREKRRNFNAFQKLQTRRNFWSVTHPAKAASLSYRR
Procedure, shortened: as §1

USP38 = target: T2, USP38 (UniProt Q8NB14)
T2 sequence (whole entry): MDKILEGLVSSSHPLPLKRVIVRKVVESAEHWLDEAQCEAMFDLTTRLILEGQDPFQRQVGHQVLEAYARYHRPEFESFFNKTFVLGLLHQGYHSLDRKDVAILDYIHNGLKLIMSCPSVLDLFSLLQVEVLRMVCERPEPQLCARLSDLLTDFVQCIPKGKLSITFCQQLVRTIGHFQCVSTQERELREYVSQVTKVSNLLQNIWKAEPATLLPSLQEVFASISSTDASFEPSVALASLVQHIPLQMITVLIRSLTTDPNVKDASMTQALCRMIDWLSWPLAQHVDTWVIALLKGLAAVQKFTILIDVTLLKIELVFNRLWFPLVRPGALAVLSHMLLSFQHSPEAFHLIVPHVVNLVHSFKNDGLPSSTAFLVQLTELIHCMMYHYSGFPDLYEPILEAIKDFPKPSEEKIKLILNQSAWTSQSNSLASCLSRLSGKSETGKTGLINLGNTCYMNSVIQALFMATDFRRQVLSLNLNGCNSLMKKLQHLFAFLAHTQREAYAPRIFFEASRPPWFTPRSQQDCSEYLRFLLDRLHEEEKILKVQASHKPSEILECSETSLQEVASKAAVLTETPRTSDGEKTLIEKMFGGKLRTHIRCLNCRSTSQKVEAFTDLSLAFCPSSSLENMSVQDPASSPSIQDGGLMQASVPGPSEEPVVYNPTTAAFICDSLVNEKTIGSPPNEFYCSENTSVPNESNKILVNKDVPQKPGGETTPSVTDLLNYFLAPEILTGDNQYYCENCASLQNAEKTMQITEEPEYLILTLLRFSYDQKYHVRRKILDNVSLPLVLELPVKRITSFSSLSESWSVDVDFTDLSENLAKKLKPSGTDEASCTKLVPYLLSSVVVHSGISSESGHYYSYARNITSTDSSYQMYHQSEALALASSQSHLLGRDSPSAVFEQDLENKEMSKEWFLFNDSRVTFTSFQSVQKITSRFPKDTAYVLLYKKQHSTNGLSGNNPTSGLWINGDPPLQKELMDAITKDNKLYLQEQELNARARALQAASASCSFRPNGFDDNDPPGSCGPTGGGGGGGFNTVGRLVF
Procedure, shortened: as §1

USP39 = target: T3, USP39 (UniProt Q53GS9)
T3 sequence (whole entry): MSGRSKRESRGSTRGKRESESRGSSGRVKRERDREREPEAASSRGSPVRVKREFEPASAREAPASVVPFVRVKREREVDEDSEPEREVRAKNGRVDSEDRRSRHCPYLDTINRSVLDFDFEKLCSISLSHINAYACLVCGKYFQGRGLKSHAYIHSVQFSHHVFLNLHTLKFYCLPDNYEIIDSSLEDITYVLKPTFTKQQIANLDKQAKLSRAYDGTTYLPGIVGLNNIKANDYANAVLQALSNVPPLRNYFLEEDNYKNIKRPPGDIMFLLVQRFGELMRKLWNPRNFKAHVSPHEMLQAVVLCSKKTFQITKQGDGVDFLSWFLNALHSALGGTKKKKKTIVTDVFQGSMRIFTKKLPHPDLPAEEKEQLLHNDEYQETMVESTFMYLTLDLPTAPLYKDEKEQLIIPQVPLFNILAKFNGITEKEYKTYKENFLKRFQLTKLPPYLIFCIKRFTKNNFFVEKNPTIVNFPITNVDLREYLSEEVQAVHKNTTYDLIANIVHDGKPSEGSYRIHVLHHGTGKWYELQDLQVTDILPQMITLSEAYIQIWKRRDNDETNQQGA
Procedure, shortened: as §1

USP4 = target: T4, USP4 (UniProt Q13107)
T4 sequence (whole entry): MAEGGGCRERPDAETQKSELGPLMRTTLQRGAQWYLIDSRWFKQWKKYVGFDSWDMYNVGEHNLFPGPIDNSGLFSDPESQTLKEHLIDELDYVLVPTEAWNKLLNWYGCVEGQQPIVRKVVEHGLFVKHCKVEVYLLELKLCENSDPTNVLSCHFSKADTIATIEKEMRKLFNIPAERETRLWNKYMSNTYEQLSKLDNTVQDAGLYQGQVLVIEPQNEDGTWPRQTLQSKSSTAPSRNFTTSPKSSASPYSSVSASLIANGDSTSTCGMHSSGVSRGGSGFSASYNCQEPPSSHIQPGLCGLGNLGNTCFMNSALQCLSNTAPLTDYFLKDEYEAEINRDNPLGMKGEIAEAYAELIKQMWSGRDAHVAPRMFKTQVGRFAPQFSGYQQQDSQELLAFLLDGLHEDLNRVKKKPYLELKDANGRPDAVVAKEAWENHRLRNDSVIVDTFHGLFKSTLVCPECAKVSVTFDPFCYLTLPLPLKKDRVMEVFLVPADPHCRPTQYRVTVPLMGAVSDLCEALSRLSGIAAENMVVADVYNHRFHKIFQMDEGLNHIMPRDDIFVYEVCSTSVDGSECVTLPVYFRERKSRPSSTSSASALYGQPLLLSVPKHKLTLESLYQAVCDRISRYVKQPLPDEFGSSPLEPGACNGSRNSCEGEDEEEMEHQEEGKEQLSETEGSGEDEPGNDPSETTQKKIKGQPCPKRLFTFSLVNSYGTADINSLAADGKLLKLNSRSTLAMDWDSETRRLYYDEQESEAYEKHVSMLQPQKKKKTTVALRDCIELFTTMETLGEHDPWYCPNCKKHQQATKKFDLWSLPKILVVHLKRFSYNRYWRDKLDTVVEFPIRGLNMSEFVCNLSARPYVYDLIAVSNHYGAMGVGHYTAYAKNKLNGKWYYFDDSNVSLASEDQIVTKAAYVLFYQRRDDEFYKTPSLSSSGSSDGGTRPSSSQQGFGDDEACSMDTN
Procedure, shortened: as §1

Measured: log2 ratio of Biotin-Ahx-Ub-VS probe labelling

Chain of USP34 (Q70CQ2 whole entry, the tested form may be a part): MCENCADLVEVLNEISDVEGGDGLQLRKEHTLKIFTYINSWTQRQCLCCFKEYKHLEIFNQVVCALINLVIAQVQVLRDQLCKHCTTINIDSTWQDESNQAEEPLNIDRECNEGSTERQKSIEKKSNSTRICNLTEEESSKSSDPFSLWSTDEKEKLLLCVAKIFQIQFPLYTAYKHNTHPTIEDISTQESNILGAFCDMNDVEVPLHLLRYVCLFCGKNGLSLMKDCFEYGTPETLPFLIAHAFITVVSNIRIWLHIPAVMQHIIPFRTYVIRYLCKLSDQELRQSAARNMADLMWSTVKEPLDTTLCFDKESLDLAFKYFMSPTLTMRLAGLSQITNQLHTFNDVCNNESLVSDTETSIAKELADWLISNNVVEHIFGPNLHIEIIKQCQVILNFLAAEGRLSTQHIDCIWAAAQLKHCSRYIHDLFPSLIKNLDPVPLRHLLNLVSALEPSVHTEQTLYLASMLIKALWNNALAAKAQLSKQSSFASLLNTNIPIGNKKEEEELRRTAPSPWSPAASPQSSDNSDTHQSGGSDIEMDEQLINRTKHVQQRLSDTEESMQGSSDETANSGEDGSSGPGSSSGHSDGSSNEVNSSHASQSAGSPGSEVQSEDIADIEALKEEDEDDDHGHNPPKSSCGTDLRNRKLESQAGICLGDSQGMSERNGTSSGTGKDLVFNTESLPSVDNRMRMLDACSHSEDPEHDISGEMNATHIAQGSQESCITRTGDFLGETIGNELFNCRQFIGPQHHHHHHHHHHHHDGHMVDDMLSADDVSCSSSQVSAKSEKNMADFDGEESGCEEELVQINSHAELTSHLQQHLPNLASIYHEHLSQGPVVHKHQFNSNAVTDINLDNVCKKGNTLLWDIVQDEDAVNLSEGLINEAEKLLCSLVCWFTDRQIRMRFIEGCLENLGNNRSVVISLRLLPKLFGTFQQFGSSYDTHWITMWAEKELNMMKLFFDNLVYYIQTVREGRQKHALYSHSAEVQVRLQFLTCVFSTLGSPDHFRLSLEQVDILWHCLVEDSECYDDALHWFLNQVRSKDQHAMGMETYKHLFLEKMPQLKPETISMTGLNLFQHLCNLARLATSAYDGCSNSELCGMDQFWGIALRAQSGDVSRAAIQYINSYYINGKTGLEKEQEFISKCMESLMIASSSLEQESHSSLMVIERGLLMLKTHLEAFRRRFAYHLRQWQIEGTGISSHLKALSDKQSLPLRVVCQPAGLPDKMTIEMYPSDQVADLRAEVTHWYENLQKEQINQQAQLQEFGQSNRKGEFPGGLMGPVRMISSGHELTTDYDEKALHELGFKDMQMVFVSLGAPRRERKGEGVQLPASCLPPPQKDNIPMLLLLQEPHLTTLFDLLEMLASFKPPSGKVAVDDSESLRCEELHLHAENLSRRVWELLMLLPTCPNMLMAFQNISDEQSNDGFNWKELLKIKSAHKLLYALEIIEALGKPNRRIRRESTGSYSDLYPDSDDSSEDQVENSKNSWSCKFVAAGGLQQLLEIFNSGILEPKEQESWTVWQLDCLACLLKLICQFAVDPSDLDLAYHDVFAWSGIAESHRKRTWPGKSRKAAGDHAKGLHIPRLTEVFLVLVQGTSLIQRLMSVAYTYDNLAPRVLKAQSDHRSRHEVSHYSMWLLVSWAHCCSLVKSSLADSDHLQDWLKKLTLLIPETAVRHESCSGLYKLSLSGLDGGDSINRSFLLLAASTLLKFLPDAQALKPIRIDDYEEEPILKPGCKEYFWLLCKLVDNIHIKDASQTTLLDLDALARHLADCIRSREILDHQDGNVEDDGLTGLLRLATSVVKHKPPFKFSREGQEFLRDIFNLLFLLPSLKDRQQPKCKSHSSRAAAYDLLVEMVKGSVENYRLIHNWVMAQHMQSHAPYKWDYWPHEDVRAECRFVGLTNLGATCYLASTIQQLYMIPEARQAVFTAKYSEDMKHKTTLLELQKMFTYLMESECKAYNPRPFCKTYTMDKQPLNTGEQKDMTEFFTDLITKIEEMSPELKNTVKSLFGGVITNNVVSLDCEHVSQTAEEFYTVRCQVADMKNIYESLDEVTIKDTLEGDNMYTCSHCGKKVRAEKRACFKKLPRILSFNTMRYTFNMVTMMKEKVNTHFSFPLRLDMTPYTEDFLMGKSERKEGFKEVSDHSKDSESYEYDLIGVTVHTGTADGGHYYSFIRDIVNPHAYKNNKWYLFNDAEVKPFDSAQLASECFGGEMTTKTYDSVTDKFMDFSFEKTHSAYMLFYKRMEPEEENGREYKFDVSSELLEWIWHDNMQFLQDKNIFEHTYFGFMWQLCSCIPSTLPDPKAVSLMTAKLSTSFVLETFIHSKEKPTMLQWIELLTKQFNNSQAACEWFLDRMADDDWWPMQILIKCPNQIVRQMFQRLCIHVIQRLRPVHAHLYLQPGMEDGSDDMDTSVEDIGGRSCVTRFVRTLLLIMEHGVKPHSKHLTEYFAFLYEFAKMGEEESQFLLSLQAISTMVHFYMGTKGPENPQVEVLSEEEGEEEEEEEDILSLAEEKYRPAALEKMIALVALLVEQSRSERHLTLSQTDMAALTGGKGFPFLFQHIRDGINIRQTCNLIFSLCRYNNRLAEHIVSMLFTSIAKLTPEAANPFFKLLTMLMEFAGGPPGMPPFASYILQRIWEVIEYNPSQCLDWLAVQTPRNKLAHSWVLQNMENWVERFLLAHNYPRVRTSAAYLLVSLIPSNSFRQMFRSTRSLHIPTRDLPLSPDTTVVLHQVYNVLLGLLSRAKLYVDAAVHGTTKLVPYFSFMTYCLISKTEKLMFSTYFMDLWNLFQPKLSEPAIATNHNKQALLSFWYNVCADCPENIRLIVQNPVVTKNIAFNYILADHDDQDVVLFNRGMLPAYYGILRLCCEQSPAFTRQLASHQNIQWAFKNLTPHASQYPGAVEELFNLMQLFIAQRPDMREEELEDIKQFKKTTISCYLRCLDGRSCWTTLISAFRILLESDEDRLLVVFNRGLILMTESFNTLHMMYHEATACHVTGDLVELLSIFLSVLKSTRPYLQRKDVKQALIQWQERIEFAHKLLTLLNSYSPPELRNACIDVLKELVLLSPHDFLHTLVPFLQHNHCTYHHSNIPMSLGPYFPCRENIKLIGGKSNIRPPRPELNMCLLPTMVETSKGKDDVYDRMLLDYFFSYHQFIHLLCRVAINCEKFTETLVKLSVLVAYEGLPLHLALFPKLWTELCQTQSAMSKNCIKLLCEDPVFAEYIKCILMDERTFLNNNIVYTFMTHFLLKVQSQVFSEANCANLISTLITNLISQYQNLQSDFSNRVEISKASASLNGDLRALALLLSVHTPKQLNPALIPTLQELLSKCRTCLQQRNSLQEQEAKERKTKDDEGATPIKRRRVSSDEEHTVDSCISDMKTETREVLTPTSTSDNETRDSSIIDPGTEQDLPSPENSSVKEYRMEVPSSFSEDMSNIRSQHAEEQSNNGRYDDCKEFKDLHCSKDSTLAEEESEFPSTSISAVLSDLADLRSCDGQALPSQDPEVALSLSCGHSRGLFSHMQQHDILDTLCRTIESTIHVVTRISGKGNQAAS

Cc1n[nH]c(=O)c2c(NC(=O)CCl)oc(C)c12
inactive: USP34 -0.107 | USP36 0.103 | USP38 0.0131 | USP39 0.082 | USP4 0.0593
